Source: PubChem BioAssay (NCI)
This is part of a sample that, as a whole, favours compounds with a hit. Of some 79,000 tested, about 15% had one in any assay. Activity calls are given as the source filed them. Rule as the data show it: active = growth inhibition above about 70%; inactive = the rest.

How the values were obtained:
[1] = NCI Yeast Anticancer Drug Screen. Data for the mec2-1 strain (AID 157); details: S. cerevisiae mec2-1 strain, active compounds read high
Method in brief: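 Cells of the genetically defined mec2-1 yeast strain are incubated with test compound. Inhibition of growth is calculated against vehicle-treated controls.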

[2] = NCI Yeast Anticancer Drug Screen. Data for the rad14 strain (AID 159);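 also: 0% = growth of vehicle-treated control cultures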; details: S. cerevisiae rad14 strain growth inhibition, active compounds read high
Method in brief: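 Inhibition of growth is reported for a repair-deficient yeast mutant following compound treatment, calculated relative to cultures that received vehicle.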

[3] = NCI Yeast Anticancer Drug Screen. Data for the sgs1 mgt1 strain (AID 161);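 also: 0% = growth of cultures given vehicle only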; details: S. cerevisiae sgs1 mgt1 strain, active compounds read high
Method in brief: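 Inhibition of yeast growth, normalised to vehicle-treated controls, is reported for a strain bearing genetic alterations in DNA damage repair.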

[4] = NCI Yeast Anticancer Drug Screen. Data for the CLN2oe strain (AID 163);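 also: 0% = growth of vehicle-only control cultures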; details: S. cerevisiae CLN2oe strain, active compounds read high
Method in brief: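 Strain altered in cell-cycle control, incubated with compound; growth compared to solvent-treated controls.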

[5] = NCI Yeast Anticancer Drug Screen. Data for the cln2 rad14 strain (AID 165);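 also: 0% = growth equal to vehicle treated cultures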; details: S. cerevisiae cln2 rad14 strain, active compounds read high
Method in brief: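 The screen exposed genetically defined yeast (cln2 rad14) to test compounds and scored growth inhibition relative to vehicle-treated controls.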

[6] = NCI Yeast Anticancer Drug Screen. Data for the bub3 strain (AID 167); details: S. cerevisiae bub3 mutant strain, active compounds read high
Method in brief: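 Mutant yeast screening strain plus compound; vehicle-treated cultures serve as the 0% inhibition reference.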

[7] = NCI Yeast Anticancer Drug Screen. Data for the wt2 strain (AID 169); details: S. cerevisiae wt2 strain growth inhibition, active compounds read high
Method in brief: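 Steps: yeast strain treated with compound; growth recorded; inhibition calculated relative to cultures given vehicle alone.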

[8] = NCI Yeast Anticancer Drug Screen. Data for the mlh1 strain (AID 171);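 also: 0% = growth of vehicle-treated control cultures of the same strain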; details: S. cerevisiae mlh1 strain growth inhibition, active compounds read high
Method in brief: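 Yeast screen: mutant strain plus compound, growth scored against vehicle control wells.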

[9] = NCI Yeast Anticancer Drug Screen. Data for the sgs1 strain (AID 173);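 also: 0% = growth of vehicle-only control cultures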; details: S. cerevisiae sgs1 mutant, active compounds read high
Method in brief: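 Inhibition of yeast growth served as the measure. The mutant strain was treated with each compound, and growth was normalised to cultures receiving vehicle alone.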

[10] = NCI Yeast Anticancer Drug Screen. Data for the mlh1 rad18 strain (AID 175); details: S. cerevisiae mlh1 rad18 strain growth inhibition, active compounds read high
Method in brief: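 Compound-treated yeast growth, normalised to vehicle controls. Strain bears defined DNA repair mutations.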

[11] = NCI Yeast Anticancer Drug Screen. Data for the rad18 strain (AID 177); details: S. cerevisiae rad18 mutant growth inhibition, active compounds read high
Method in brief: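 Inhibition values reflect reduced yeast growth compared with vehicle-treated controls, using a strain engineered with a DNA damage repair defect.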

[12] = NCI Yeast Anticancer Drug Screen. Data for the wt1 strain (AID 149);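 also: 0% = growth of vehicle-treated wt1 cultures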; details: S. cerevisiae wt1 strain (SPY 50644) growth inhibition, active compounds read high
Method in brief: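 Each compound is tested on wt1 yeast and the loss of growth versus vehicle gives the inhibition value.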

[13] = NCI Yeast Anticancer Drug Screen. Data for the rad50EPP+ strain (AID 151);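 also: 0% = growth of vehicle-treated control cultures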; details: S. cerevisiae rad50 mutant strain, active compounds read high
Method in brief: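 Strain rad50EPP+; compound exposure; % growth inhibition vs vehicle.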

[14] = NCI Yeast Anticancer Drug Screen. Data for the mgt1 strain (AID 153); details: S. cerevisiae mgt1 mutant growth inhibition, active compounds read high
Method in brief: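 Read-out: yeast growth inhibition vs vehicle control. Strain mgt1, drawn from a panel altered in DNA damage repair or cell cycle control.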

[15] = NCI Yeast Anticancer Drug Screen. Data for the rad50 strain (AID 155);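 also: 0% = growth of vehicle-only cultures of the same strain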; details: S. cerevisiae rad50 strain growth inhibition, active compounds read high
Method in brief: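 Vehicle-treated cultures provide the reference for the growth inhibition reported for compound-exposed, repair-deficient yeast.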

[16] = at 5.0 µM (retest, dose inferred, filed as 0.5)
[17] = at 50.0 µM (retest, dose inferred, filed as 5.0)

Measured: growth inhibition

Cc1ccc(Cl)c2c(=O)c3ccccc3[nH]c12
inactive: [1]; at 100.0 µM 11% | [2]; at 1.2 µM 0% | [2]; at 3.7 µM 3% | [2]; at 11.0 µM 4% | [2]; at 33.0 µM 5% | [2]; at 100.0 µM 19% | [3]; [16] 0% | [3]; [17] 34% | [3]; at 50.0 µM 41.3% | [4]; at 1.2 µM -4% | [4]; at 3.7 µM -5% | [4]; at 11.0 µM -4% | [4]; at 33.0 µM -2% | [4]; at 100.0 µM -12% | [5]; [16] -8% | [5]; [17] 9% | [5]; at 50.0 µM 11.2% | [6]; at 1.2 µM -3% | [6]; at 3.7 µM -2% | [6]; [16] -5% | [6]; at 11.0 µM -7% | [6]; at 33.0 µM -1% | [6]; [17] 14% | [6]; at 50.0 µM 27.6% | [6]; at 100.0 µM 4% | [7]; at 1.2 µM 0% | [7]; at 3.7 µM 8% | [7]; at 11.0 µM 1% | [7]; at 33.0 µM 4% | [7]; at 100.0 µM 10% | [8]; at 1.2 µM 0% | [8]; at 3.7 µM -1% | [8]; at 11.0 µM 0% | [8]; at 33.0 µM 0% | [8]; at 100.0 µM 12% | [9]; at 1.2 µM -2% | [9]; at 3.7 µM 2% | [9]; at 11.0 µM -1% | [9]; at 33.0 µM 4% | [9]; at 100.0 µM 23% | [10]; [16] 2% | [10]; [17] 59% | [11]; at 1.2 µM 1% | [11]; at 3.7 µM 2% | [11]; at 11.0 µM 2% | [11]; at 33.0 µM 7% | [11]; at 100.0 µM 54%
active: [10]; at 50.0 µM 71%

O=C1C(Br)=CC(Br)(Br)C=C1Br
active: [12]; at 33.0 µM 97% | [12]; at 100.0 µM 99% | [13]; at 11.0 µM 70% | [13]; at 33.0 µM 98% | [13]; at 100.0 µM 98% | [14]; at 33.0 µM 98% | [14]; at 100.0 µM 99% | [15]; [16] 99% | [15]; at 33.0 µM 95% | [15]; [17] 99% | [15]; at 50.0 µM 90.8% | [15]; at 100.0 µM 98% | [1]; [16] 100% | [1]; at 33.0 µM 99% | [1]; [17] 97% | [1]; at 50.0 µM 93.5% | [1]; at 100.0 µM 99% | [2]; at 33.0 µM 95% | [2]; at 100.0 µM 98% | [3]; [17] 100% | [3]; at 50.0 µM 93.7% | [4]; at 33.0 µM 98% | [4]; at 100.0 µM 99% | [5]; [17] 100% | [5]; at 50.0 µM 92.5% | [6]; at 33.0 µM 96% | [6]; [17] 99% | [6]; at 50.0 µM 92% | [6]; at 100.0 µM 98% | [7]; at 33.0 µM 96% | [7]; at 100.0 µM 98% | [8]; at 33.0 µM 96% | [8]; at 100.0 µM 98% | [9]; at 33.0 µM 96% | [9]; at 100.0 µM 98% | [10]; [16] 100% | [10]; [17] 100% | [10]; at 50.0 µM 90.6% | [11]; at 33.0 µM 95% | [11]; at 100.0 µM 98%
inactive: [12]; at 1.2 µM 6% | [12]; at 3.7 µM 9% | [12]; at 11.0 µM 47% | [13]; at 1.2 µM 24% | [13]; at 3.7 µM 31% | [14]; at 1.2 µM 9% | [14]; at 3.7 µM 1% | [14]; at 11.0 µM 58% | [15]; at 1.2 µM 0% | [15]; at 3.7 µM -3% | [15]; at 11.0 µM 30% | [1]; at 1.2 µM 6% | [1]; at 3.7 µM 28% | [1]; at 11.0 µM 51% | [2]; at 1.2 µM -32% | [2]; at 3.7 µM -10% | [2]; at 11.0 µM 28% | [3]; [16] -27% | [4]; at 1.2 µM 24% | [4]; at 3.7 µM 18% | [4]; at 11.0 µM 34% | [5]; [16] 56% | [6]; at 1.2 µM -8% | [6]; at 3.7 µM -16% | [6]; [16] 21% | [6]; at 11.0 µM 7% | [7]; at 1.2 µM -9% | [7]; at 3.7 µM -11% | [7]; at 11.0 µM 51% | [8]; at 1.2 µM -8% | [8]; at 3.7 µM -10% | [8]; at 11.0 µM 46% | [9]; at 1.2 µM 2% | [9]; at 3.7 µM 5% | [9]; at 11.0 µM 59% | [11]; at 1.2 µM -4% | [11]; at 3.7 µM -13% | [11]; at 11.0 µM 26%

CC(=O)O/N=C/c1c2ccccc2cc2ccccc12
active: [15]; [17] 90% | [2]; at 100.0 µM 78% | [3]; [17] 88% | [6]; [17] 84% | [10]; [16] 80% | [10]; [17] 92% | [11]; at 100.0 µM 83%
inactive: [12]; at 1.2 µM -1% | [12]; at 3.7 µM 2% | [12]; at 11.0 µM 0% | [12]; at 33.0 µM 3% | [12]; at 100.0 µM 10% | [13]; at 1.2 µM 14% | [13]; at 3.7 µM 24% | [13]; at 11.0 µM 44% | [13]; at 33.0 µM 64% | [13]; at 100.0 µM 66% | [14]; at 1.2 µM -4% | [14]; at 3.7 µM -3% | [14]; at 11.0 µM -1% | [14]; at 33.0 µM 9% | [14]; at 100.0 µM 20% | [15]; at 1.2 µM 0% | [15]; at 3.7 µM 1% | [15]; [16] 55% | [15]; at 11.0 µM 5% | [15]; at 33.0 µM 20% | [15]; at 50.0 µM 15.2% | [15]; at 100.0 µM 62% | [1]; at 1.2 µM -3% | [1]; at 3.7 µM 2% | [1]; [16] 4% | [1]; at 11.0 µM 7% | [1]; at 33.0 µM 20% | [1]; [17] 18% | [1]; at 50.0 µM 8.65% | [1]; at 100.0 µM 26% | [2]; at 1.2 µM -2% | [2]; at 3.7 µM 0% | [2]; at 11.0 µM 5% | [2]; at 33.0 µM 23% | [3]; [16] 30% | [3]; at 50.0 µM 63.6% | [4]; at 1.2 µM -10% | [4]; at 3.7 µM -20% | [4]; at 11.0 µM -13% | [4]; at 33.0 µM -6% | [4]; at 100.0 µM -6% | [5]; [16] 15% | [5]; [17] 40% | [5]; at 50.0 µM -47.8% | [6]; at 1.2 µM 9% | [6]; at 3.7 µM 12% | [6]; [16] 58% | [6]; at 11.0 µM 26% | [6]; at 33.0 µM 47% | [6]; at 50.0 µM 43.1% | [6]; at 100.0 µM 63% | [7]; at 1.2 µM -1% | [7]; at 3.7 µM -1% | [7]; at 11.0 µM -2% | [7]; at 33.0 µM 13% | [7]; at 100.0 µM 32% | [8]; at 1.2 µM 1% | [8]; at 3.7 µM -1% | [8]; at 11.0 µM 1% | [8]; at 33.0 µM 17% | [8]; at 100.0 µM 52% | [9]; at 1.2 µM -1% | [9]; at 3.7 µM -1% | [9]; at 11.0 µM 3% | [9]; at 33.0 µM 29% | [9]; at 100.0 µM 58% | [10]; at 50.0 µM 33% | [11]; at 1.2 µM 0% | [11]; at 3.7 µM -1% | [11]; at 11.0 µM 11% | [11]; at 33.0 µM 54%
